An excerpt weighted towards active compounds, which were near 2.8% of everything screened.
ERb coact inh: ER-beta (human) coactivator binding inhibition; Q92731; TR-FRET ER-beta LBD / SRC1-Cy5 peptide binding; receptor agonist-loaded with 1 µM estradiol; inhibition, % at 25.6 µM; actives 1.3% (n = 86,000);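 active = compounds whose percent inhibition of the receptor-coactivator binding signal exceeds about 50% in the single-dose screen, limit read from the data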;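 note: 0% = receptor plus peptide wells without compound and 100% = peptide-only wells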
EphB4 antag: blocks human EphB4 binding to ephrin-B2 | P54760 | EphB4 LBD / TNYL-RAW-Alexa532 peptide, fluorescence polarization | inhibition, % at 7 µM | actives 0.15% (n = 97,000) | AID 720;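 active = inhibition above the screen-wide mean inhibition plus 3 SD, cut at about 15% in these data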;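 note: 0% = DMSO wells and 100% = excess unlabeled TNYL-RAW peptide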
ERa SRC1 pot: ER-alpha (human) coactivator binding potentiation | coactivator binding (% of control), % at 25.6 µM | TR-FRET ERalpha-LBD/SRC-Cy5 coactivator binding, 2 h; 100 = basal binding, no effect | actives 1.3% (n = 86,000); in the data active = activity above about 200%;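 note: binding measured in presence of low estradiol as agonist stimulus; 0% = peptide alone without receptor and 100% = receptor with peptide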
ERa coact inh: ER-alpha (human) coactivator binding inhibition; TR-FRET ER-alpha LBD / SRC-1 peptide, estradiol-bound; P03372; AID 629; actives 1.7% (n = 86,000); inhibition, % at 25.6 µM; in the data active = inhibition above about 50%;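 note: 0% = receptor plus peptide control and 100% = peptide only without receptor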
The depositor's hits bear a star; . = no result shown; [ ] = another dose, or the depositor's remark.

SMILES	ERb coact inh	EphB4 antag	ERa SRC1 pot	ERa coact inh
Cc1ccc(-c2nnc(Nc3ccccc3)c3ccccc23)cc1S(=O)(=O)NCC1CCCO1 (stereo not given)	.	-2	.	.
O=C(CN(c1ccc(Cl)c(C(F)(F)F)c1)S(=O)(=O)c1ccccc1)N/N=C/c1cccc2c1OCCO2	.	-3	.	.
CC(NC(=O)c1ccccc1NC(=O)c1ccco1)c1ccccc1 (stereo not given)	12	0	241*[fluorescence artefact?]	34
COCCCn1c(SCC(=O)Nc2ccc(NC(=O)c3ccco3)c(OC)c2)nc2ccccc2c1=O	46	10	213*[fluorescence artefact?]	44
Cc1ccc(C(=O)c2c(NC(=O)c3cccnc3)sc3c2CCCC3)cc1	.	-3	.	.
O=C1C2CC=C(Cl)CC2C(=O)N1CCCCCCN1C(=O)C2CC=C(Cl)CC2C1=O (stereo not given)	44	3	195	56*
C/C(N)=C(/C#N)C(=O)CSc1nnc(Nc2c(C)cccc2C)s1	93*[fluorescence artefact?]	.	16	87*[fluorescence artefact?]
COC(=O)C1C(O)=C(C=NC2CCCCC2)C(=O)CC1(C)C (stereo not given)	-5	4	100	1
O=C(Nc1nc(-c2cc(Cl)sc2Cl)cs1)c1ccc(Br)s1	.	1	.	.
O=C(CSc1nnnn1-c1cccc(F)c1)Nc1nc2ccccc2s1	17	4	298*	55*[fluorescence artefact?]
CC(=O)Nc1cc(S(=O)(=O)Nc2ccccc2C)c(C)cc1C	.	-11	.	.
COc1ccc(C2C(C#N)=C(N)Oc3cc(C)[nH]c(=O)c32)c(OC)c1OC (stereo not given)	-2	3	87	2

Compound activity deposited in PubChem by several laboratories.
